Experimental data published in the supplement of paper PMC12669032.
A number with no mark means an inactive call.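 Rule for the calls: active = AUC reduced over 20% with Padj below 0.05 in at least 2 of 3 replicates; inactive = otherwise.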

What was measured:
Experiment in all cases: growth AUC relative to DMSO control (median of replicates) (fraction); higher = more growth (less inhibition), active = hit call of the paper
Conditions in all cases: 20 µM; 24 h
Akkermansia muciniphila = test system: Akkermansia muciniphila
In short: (§1)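 For each compound at 20 µM (1% DMSO), gut bacterial monocultures seeded at OD600 0.05 grew anaerobically in mGAM at 37 °C in round-bottom 96-well plates. Hourly OD600 readings over 24 h gave growth curves whose minimum OD was set to 0. Area under these curves was normalised to the plate median of solvent-only wells, or to row and column medians on the industrial chemical plate. Values are medians of three biological replicates grown on separate days.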

Bacteroides caccae = test system: Bacteroides caccae
In short: as §1

Bacteroides clarus = test system: Bacteroides clarus
In short: as §1

Bacteroides dorei = test system: Bacteroides dorei
In short: as §1

Bacteroides stercoris = test system: Bacteroides stercoris
In short: as §1

[1] = test system: Bacteroides thetaiotaomicron
In short: as §1

Bacteroides uniformis = test system: Bacteroides uniformis
In short: as §1

[2] = test system: Bifidobacterium longum subsp. longum
In short: as §1

Clostridium difficile = test system: Clostridium difficile
In short: as §1

Collinsella aerofaciens = test system: Collinsella aerofaciens
In short: as §1

Row | Compound | growth AUC (Akkermansia muciniphila) | growth AUC (Bacteroides caccae) | growth AUC (Bacteroides clarus) | growth AUC (Bacteroides dorei) | growth AUC (Bacteroides stercoris) | growth AUC [1] | growth AUC (Bacteroides uniformis) | growth AUC [2] | growth AUC (Clostridium difficile) | growth AUC (Collinsella aerofaciens)
1 | Oc1cc(Cl)cc(Cl)c1 | 1.04 | 1.01 | 1 | 0.996 | 1.08 | 0.917 | 1.01 | 0.998 | 1 | 1.01
2 | CC(C)N1C(=O)c2ccccc2NS1(=O)=O | 1.21 | 0.999 | 0.999 | 0.946 | 1 | 1.01 | 0.977 | 1.06 | 0.98 | 0.967
3 | O=C(NC(=O)c1c(F)cccc1F)Nc1cc(Cl)c(OC(F)(F)C(F)F)c(Cl)c1 | 1.17 | 1 | 0.954 | 0.967 | 1.05 | 0.998 | 0.956 | 0.999 | 0.967 | 0.994
4 | CC1(C)OC(c2ccco2)CN1C(=O)C(Cl)Cl (stereo not given) | 0.918 | 1 | 0.942 | 1 | 1.03 | 0.992 | 1.02 | 1.03 | 0.956 | 1.02
5 | CCOP(=S)(OCC)SCn1nnc2ccccc2c1=O | 0.989 | 0.969 | 0.993 | 1.01 | 1.1 | 0.908 | 0.913 | 1.04 | 1.02 | 1.03
6 | CN(C)C(CSS(=O)(=O)[O-])CSS(=O)(=O)O.[Na+] | 1.01 | 1.02 | 0.998 | 1.03 | 1.03 | 0.98 | 1.13 | 1.01 | 0.943 | 0.999
7 | CCSCc1ccccc1OC(=O)NC | 0.874 | 1.01 | 0.972 | 0.995 | 0.992 | 0.967 | 0.973 | 0.967 | 0.972 | 1
8 | O=c1oc2ccccc2c(O)c1C(CC(O)c1ccc(-c2ccc(Br)cc2)cc1)c1ccccc1 (stereo not given) | 1 | 0.438 (active) | 0.279 (active) | 0.563 (active) | 0.00869 (active) | 0.733 (active) | 0.703 (active) | 0.747 (active) | 0.327 (active) | 0.941
9 | CC(C)(C)C(O)C(Oc1ccc(Cl)cc1)n1cncn1 (stereo not given) | 0.947 | 0.985 | 0.996 | 1 | 1.17 | 0.986 | 1.04 | 0.943 | 1.08 | 1.03
10 | CC(C)(C)C(O)(CCc1ccc(Cl)cc1)Cn1cncn1 (stereo not given) | 0.856 | 0.965 | 1.01 | 1.03 | 1.1 | 0.98 | 0.959 | 0.956 | 1.06 | 1.06
11 | CC(C)[C@H](C(=O)O[C@H](C#N)c1cccc(Oc2ccccc2)c1)c1ccc(Cl)cc1 | 1.1 | 0.99 | 0.979 | 1.04 | 0.778 | 1.01 | 1.02 | 0.917 | 1 | 0.921
12 | CC(C)(C)[C@@H](O)[C@H](Oc1ccc(Cl)cc1)n1cncn1 | 1.06 | 0.904 | 1.02 | 0.953 | 1.25 | 0.948 | 0.975 | 0.998 | 1 | 0.988
13 | CNC(=O)c1cc(C#N)cc(C)c1NC(=O)c1cc(Br)nn1-c1ncccc1Cl | 0.947 | 1.04 | 0.977 | 1.01 | 0.933 | 0.982 | 0.995 | 0.999 | 1 | 0.981
14 | COP(=S)(NC(C)C)Oc1ccccc1C(=O)OC(C)C (stereo not given) | 1.07 | 0.991 | 0.93 | 0.942 | 1.04 | 0.907 | 0.872 | 1.02 | 1.01 | 1.01
15 | COc1cc(C)c(C(=O)c2c(OC)ccc(Br)c2C)c(OC)c1OC | 1.05 | 1 | 0.959 | 0.992 | 0.958 | 0.951 | 0.91 | 0.885 | 1.03 | 0.956
16 | CC(C)(C)C(O)/C(=C/c1ccc(Cl)cc1Cl)n1cncn1 (mixture of isomers) | 1 | 0.869 | 0.947 | 0.854 | 1.32 | 0.88 | 0.874 | 1.02 | 0.964 | 1.03
17 | ClC(Cl)=C(c1ccc(Cl)cc1)c1ccc(Cl)cc1 | 1.1 | 0.933 | 0.961 | 0.953 | 1.18 | 0.956 | 1.01 | 1.05 | 0.969 | 0.842
18 | CCO/N=C(\CC)C1=C(O)CC(c2c(C)cc(C)cc2C)CC1=O (stereo not given) | 1.1 | 0.821 | 1 | 0.999 | 0.97 | 0.986 | 0.962 | 1.05 | 0.969 | 0.943
19 | OCC(O)CCl (stereo not given) | 1.01 | 1.01 | 0.998 | 1.01 | 1.02 | 0.984 | 1 | 0.965 | 1.01 | 1.01
20 | O=C(Nc1ccccc1)Nc1cnns1 | 0.941 | 0.868 | 0.921 | 0.918 | 1.04 | 0.941 | 1.01 | 1.03 | 0.936 | 0.969
21 | Oc1ccc(Cl)cc1Cc1cc(Cl)ccc1O | 0.202 (active) | 0.416 (active) | 0.154 (active) | 0.765 | 0.00782 (active) | 0.359 (active) | 0.163 (active) | 0.598 (active) | 0.633 (active) | 0.878
22 | O=C(O)CNCP(=O)(O)O | 1.07 | 1.06 | 0.999 | 0.981 | 1.08 | 1.02 | 0.977 | 1.05 | 1.06 | 0.997
23 | COCC(=O)N(c1c(C)cccc1C)[C@H](C)C(=O)OC | 0.94 | 1 | 1.04 | 1.04 | 1.06 | 1 | 1.02 | 1.1 | 1.02 | 1.04
24 | Cc1cnc2c(C(=O)O)c(Cl)ccc2c1 | 0.939 | 0.996 | 0.986 | 1.03 | 1.03 | 0.995 | 1.04 | 0.967 | 0.995 | 1.01
25 | CCC(C)(C)c1ccc(O)cc1 | 0.91 | 1.01 | 0.981 | 1.03 | 0.859 | 1 | 1 | 1.08 | 1.06 | 1.01
26 | CCNC(=O)NC(=O)/C(C#N)=N/OC | 0.998 | 1 | 1 | 0.983 | 1.08 | 1 | 0.956 | 0.901 | 0.965 | 1.07
27 | CS(=O)(=O)c1ccc(C(=O)C2C(=O)CCCC2=O)c(Cl)c1COCC(F)(F)F | 1.07 | 1.02 | 0.988 | 0.999 | 1.02 | 0.989 | 0.989 | 1.01 | 0.979 | 1.03
28 | CCOP(=O)(OCC)OP(=O)(OCC)OCC | 1.07 | 0.988 | 1 | 0.956 | 0.932 | 1.03 | 0.992 | 1.02 | 1.03 | 0.966
29 | CCOC(=O)CC(SP(=S)(OC)OC)C(=O)OCC (stereo not given) | 1.13 | 0.953 | 1 | 0.881 | 0.982 | 0.977 | 0.965 | 1.09 | 0.845 | 0.955
